Results reported in PubChem BioAssay (NCI).
About 83,000 compounds went through this panel and 20% of them were active in at least one assay; those are over-represented in the sample as a whole.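 The test compound was applied at a single concentration to cells in 96-well plates for 48 hours, and percent growth was recorded.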 A number with no mark means an inactive call. Calls of active or inactive are those of the source. The calls were made as follows: active = growth percent below 10; inactive = the rest.

Experiments:
Experiment in all cases: NCI-60 one-dose screen, 48 h (100 = growth as untreated, 0 = no growth, -100 = all killed)
Conditions in all cases: 10 µM unless noted
HCT-15 colon = test system: HCT-15 colon
HT29 colon = test system: HT29 colon
SNB-75 CNS = test system: SNB-75 CNS
SNB-19 CNS = test system: SNB-19 CNS
U251 CNS = test system: U251 CNS
PC-3 prostate = test system: PC-3 prostate
SK-MEL-5 melanoma = test system: SK-MEL-5 melanoma
UACC-62 melanoma = test system: UACC-62 melanoma
SK-MEL-28 melanoma = test system: SK-MEL-28 melanoma
SK-MEL-2 melanoma = test system: SK-MEL-2 melanoma
EKVX NSCLC = test system: EKVX NSCLC
SN12C renal = test system: SN12C renal
UO-31 renal = test system: UO-31 renal
TK-10 renal = test system: TK-10 renal
ACHN renal = test system: ACHN renal
CAKI-1 renal = test system: CAKI-1 renal
A498 renal = test system: A498 renal
CCRF-CEM leukemia = test system: CCRF-CEM leukemia
MOLT-4 leukemia = test system: MOLT-4 leukemia

SMILES	growth (HCT-15 colon)	growth (HT29 colon)	growth (SNB-75 CNS)	growth (SNB-19 CNS)	growth (U251 CNS)	growth (PC-3 prostate)	growth (SK-MEL-5 melanoma)	growth (UACC-62 melanoma)	growth (SK-MEL-28 melanoma)	growth (SK-MEL-2 melanoma)	growth (EKVX NSCLC)	growth (SN12C renal)	growth (UO-31 renal)	growth (TK-10 renal)	growth (ACHN renal)	growth (CAKI-1 renal)	growth (A498 renal)	growth (CCRF-CEM leukemia)	growth (MOLT-4 leukemia)
O=C(/C=C/c1cccc(OCc2ccc(F)cc2)c1)c1nc2ccccc2[nH]1	-58.4% (active)	-46.1% (active)	116%	68.4%	-70.9% (active)	15%	65.5%	72.6%	104%	104%	38%	76.9%	69.4%	79%	78.9%	67.3%	112%	6.9% (active)	-11.2% (active)
Cc1cc2c(cc1Cl)C(=O)/C(=C/c1ccccc1)O2	13.3%	38.6%	52.5%	34.6%	8.18% (active)	29.8%	-75.4% (active)	29.3%	49.9%	41%	-7.97% (active)	-68.8% (active)	-80.4% (active)	56%	-83.1% (active)	-81.1% (active)	115%	4.91% (active)	0.549% (active)
CC(=O)Nc1ccc(-n2cnc3cc(-c4ccc(O)cc4)ccc32)cc1C(F)(F)F	16.1%	26.3%	8.79% (active)	27.8%	18%	44.8%	5.35% (active)	21.1%	20.5%	17.4%	27.3%	15.6%	10.3%	33%	6.32% (active)	28.6%	57.1%	40.5%	29.6%
COc1cc(/C=C/C(=O)c2nnn(-c3ccc(Cl)cc3)c2C)cc(OC)c1OC	12.4%	15.5%	22.5%	60.3%	17.3%	30.6%	21.5%	28.7%	46.9%	51.3%	10.1%	15.5%	54%	86.7%	42.4%	43.2%	132%	-19.2% (active)	-10.7% (active)
O=C(N=Nc1c(O)[nH]c2ccc([N+](=O)[O-])cc12)c1ccc2nc(-c3ccccc3)[nH]c2c1	105%	110%	95.7%	43.6%	34.8%	53.3%	97.7%	75.5%	60.8%	77%	97.5%	49.5%	84.4%	140%	101%	91.7%	122%	32.7%	43.3%
C=Cn1cc(C(=O)O)c(=O)c2cc(F)c(N3CCN(c4nccc(-c5nccs5)n4)CC3)cc21	-51.5% (active)	-52% (active)	-23.3% (active)	-0.431% (active)	5.03% (active)	8.48% (active)	-47.7% (active)	-84.7% (active)	-38.5% (active)	-83.2% (active)	-24.2% (active)	-16.8% (active)	-61.5% (active)	-13.2% (active)	-43% (active)	-37.1% (active)	-21.4% (active)	15.3%	1.77% (active)
COc1cc2c(c(OC)c1OC)C(=O)CC(c1cccc(NC(=O)c3cccc(NC(=O)[C@H](C)NC(=O)OC(C)(C)C)c3)c1)O2 (some centres undefined)	44.2%	62.2%	64.6%	78.8%	78.1%	45.6%	25.9%	39.7%	85.6%	50.9%	93.3%	59.9%	44.1%	101%	41.5%	42.2%	104%	31.2%	36.5%
COc1cc(C2CC(c3cc(OC)c(OC)c(OC)c3)=NN2C(C)=O)ccc1OCc1ccccc1 (centres undefined)	34.6%	38%	49.3%	52.2%	44.3%	9.84% (active)	9.77% (active)	24%	42.1%	21.3%	32.6%	41.1%	8.63% (active)	32.1%	28.2%	29%	55.1%	40.2%	8.79% (active)
Cn1cc(-c2nnc(N)nc2-c2c[nH]c3ccc(F)cc23)c2cccnc21	28.5%	16.8%	24.4%	52.2%	37.3%	63.7%	20.9%	36.9%	63.2%	15.7%	62.4%	45.9%	48.4%	82.4%	54.6%	45.7%	86.2%	47.9%	28.9%
Cc1ccc2c(N)c(C(=O)Nc3ccc(-c4ccccc4)cc3)sc2n1	58.7%	84.3%	53.8%	63.5%	85.2%	68.5%	20.3%	72.2%	85.1%	58.9%	22.7%	65.1%	56.1%	75.3%	60.1%	59.4%	114%	55.4%	50.9%
COc1cc(CNC(=O)/C=C/c2ccc3c(c2)OCO3)ccc1OCc1cn(-c2cccc(C(F)(F)F)c2)nn1	38.2%	17.6%	41.1%	33.1%	-32.9% (active)	0.703% (active)	33.2%	-29.2% (active)	5.76% (active)	54%	6.68% (active)	21.4%	-4.4% (active)	19.9%	0.888% (active)	6.02% (active)	57.7%	52.2%	48.8%
COc1cc(C2CC(c3cc(OC)c(OC)c(OC)c3)=NN2C(C)=O)ccc1OCc1ccc(F)cc1 (centres undefined)	42.5%	28.1%	79.5%	60.9%	59.9%	27.7%	29.7%	52%	73.2%	69.5%	59.4%	53.9%	29.7%	50.5%	59.2%	53.2%	59.4%	59.9%	30.6%
NS(=O)(=O)c1ccc(N=Nc2c(O)n(CC(=O)Nc3ccccc3Cl)c3ccccc23)cc1	25.1%	7.23% (active)	52.8%	36.9%	6.28% (active)	26.1%	-1.56% (active)	19.7%	21.2%	9.55% (active)	38.1%	27.6%	2.95% (active)	63%	6.65% (active)	16.6%	80.2%	50.5%	26.7%
C(=C\c1cc(/C=C/c2ccccc2)c2ccccc2n1)/c1ccccc1	29.2%	86%	115%	97.7%	62.3%	78.2%	81.7%	93.4%	114%	122%	100%	76.8%	88.5%	106%	107%	94.2%	132%	60.8%	32.1%
COc1ccc([C@H](C)Nc2nc(Cl)nc3ccccc23)cc1	56.1%	28.8%	93.4%	60.6%	74.2%	77.1%	5.57% (active)	47.8%	59.9%	70.2%	19.2%	47.9%	47.1%	66.9%	54.3%	56.4%	108%	34.9%	20.8%
COc1ccc2cc([C@H](C)C(=O)N/N=C/c3ccc(Br)cc3)ccc2c1	101%	106%	71.4%	98.8%	100%	106%	99.9%	95.6%	108%	109%	94.2%	97.2%	83.3%	101%	106%	87.2%	107%	101%	86.6%
